Most compounds without a hit are left out; they make up all but 2.9% or so of the library.
MEKK2 mut-MEK5 = signal of MEK5 binding to mutant human MEKK2 PB1 domain | 290,000 compounds, 0.35% hits | AID 1530 | percent response, % at 10 µM | bead flow cytometry, Alexa488-MEK5 binding to MEKK2 mutant; in the data active means percent response above about 24%, passing the limit was not always enough
MEKK3 PB1 HTS = modulators (inhibitors or enhancers) of MEK5 binding to human MEKK3 PB1 domain; Q99759; bead-based flow cytometry, Alexa488-MEK5 binding to MEKK3; actives lie on both sides; 0 = blocked by unlabeled MEK5, 100 = vehicle; binding response (% of control), % at 10 µM; 290,000 compounds, 1.4% hits; AID 1529;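 active means binding response more than 3 SD above or below the average of its plate-row segment, actives on both sides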;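 further: Alexa488 bead fluorescence after subtracting the streptavidin-only scavenger bead signal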
Target sequence (Q99759 whole entry, looked up, the tested form may be a part): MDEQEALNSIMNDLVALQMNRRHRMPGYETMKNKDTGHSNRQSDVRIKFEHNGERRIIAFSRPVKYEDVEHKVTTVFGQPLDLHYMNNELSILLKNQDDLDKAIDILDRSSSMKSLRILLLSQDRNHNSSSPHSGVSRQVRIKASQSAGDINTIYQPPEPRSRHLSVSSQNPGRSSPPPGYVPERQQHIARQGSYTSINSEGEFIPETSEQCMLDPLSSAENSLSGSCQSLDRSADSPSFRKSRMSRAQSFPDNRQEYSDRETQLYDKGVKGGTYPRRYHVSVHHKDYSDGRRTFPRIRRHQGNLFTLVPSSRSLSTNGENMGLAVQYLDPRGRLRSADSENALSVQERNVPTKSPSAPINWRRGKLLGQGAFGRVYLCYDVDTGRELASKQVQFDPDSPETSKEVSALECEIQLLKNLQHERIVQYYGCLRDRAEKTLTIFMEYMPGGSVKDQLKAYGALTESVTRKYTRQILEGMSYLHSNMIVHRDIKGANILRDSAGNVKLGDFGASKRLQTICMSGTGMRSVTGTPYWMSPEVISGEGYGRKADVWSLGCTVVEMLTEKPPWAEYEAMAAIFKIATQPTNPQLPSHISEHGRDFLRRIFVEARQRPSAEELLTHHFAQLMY
MEKK2 WT-MEK5 = raises or lowers MEK5 binding to wildtype human MEKK2 PB1 domain. AID 1531. 290,000 compounds, 1.1% hits. binding response (% of control), % at 10 µM. Q9Y2U5. bead flow cytometry, Alexa488-MEK5 binding to MEKK2 WT; actives lie on both sides; in the data active means binding response below about 67% or above about 130%
ABCB6 inh 2 = blocks the human ABCB6 transporter. AID 602162. 360,000 compounds, 0.19% hits. fluorescence ratio to DMSO, % at 10 µM. Q9NP58. K562-ABCB6 porphyrin accumulation, flow cytometry, 1 h; active compounds read low;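 active means fluorescence ratio to DMSO below 75%, the collection mean minus 3 SD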;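 further: signal is porphyrin accumulated inside mitochondria; 100% equals median channel fluorescence of DMSO control wells; lower ratio means ABCB6 inhibition with less porphyrin fluorescence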
CRFBP-R2 block = CRF-BP/CRF-R2 complex antagonism; HEK293 CRF-R2/CRF-BP, CRF-induced calcium fluorescence; inhibition, % at 11.8 µM; 350,000 compounds, 0.59% hits;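 active means inhibition of the ligand-induced calcium signal above about 50% at the single tested concentration, limit read from the data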
CRFR2-BP ag = agonists of human CRF-binding protein/CRF-R2 receptor complex | HEK293 CRF-R2/CRF-BP, calcium dye fluorescence (FLIPR); percent of saturating CRF peptide response | activation, % at 13.2 µM | 350,000 compounds, 0.46% hits | AID 588473;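 active means activation of at least 50%, plus an integration ratio under a set limit after plate pattern correction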;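 further: plate controls were neutral control wells without compound for no effect and CRF at EC100 for full effect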
MEKK2wt confirm = raises or lowers MEK5 binding to wildtype human MEKK2, retest; shares compounds with MEKK3 PB1 HTS; bead flow cytometry, Alexa488-MEK5 binding to MEKK2 WT; actives lie on both sides; binding response (% of control), % at 10 µM; 5,900 compounds, 2.4% hits; AID 1892; in the data active means binding response below about 16% or above about 210%; inactive means in between
MEKK2mut-MEK5 = signal of MEK5 binding to mutant human MEKK2, retest | shares compounds with MEKK3 PB1 HTS | bead flow cytometry, Alexa488-MEK5 binding to MEKK2 mutant | percent response, % at 10 µM | 5,900 compounds, 2% hits; in the data active means percent response mostly above about 71%, no sharp cut-off; inactive means mostly below about 38%;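 further: higher means compound restores mutant binding toward wildtype level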
MEKK3 confirm = confirmation of inhibitors of MEK5 binding to human MEKK3. shares compounds with MEKK3 PB1 HTS. 5,900 compounds, 1.8% hits. binding response (% of control), % at 10 µM. bead flow cytometry, Alexa488-MEK5 binding to MEKK3; active compounds read low;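 active means binding response below 72% of control, or above a set upper limit, though filed actives all read lower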;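 further: 100% = DMSO only wells and 0% = binding blocked by excess unlabeled MEK5; lower values mean stronger disruption of MEK5 binding to MEKK3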
Starred values were filed as active, the others as inactive; · = no result given; [ ] = dose if it differs, or a comment.

SMILES | MEKK2 mut-MEK5 | MEKK3 PB1 HTS | MEKK2 WT-MEK5 | ABCB6 inh 2 | CRFBP-R2 block | CRFR2-BP ag | MEKK2wt confirm | MEKK2mut-MEK5 | MEKK3 confirm
Nc1ncnc2c1ncn2[C@@H]1O[C@H](CNCc2ccccc2OC2OC(CO)C(O)C(O)C2O)[C@@H](O)[C@H]1O (stereo not given in full) | · | · | · | 102 | 5 | 1 | · | · | ·
CC(=O)Nc1cccc(-n2nnc(SCC(=O)Nc3ccc(F)c(Cl)c3)n2)c1 | 3 | 103 | 102 | 96 | 4 | 0 | · | · | ·
COc1cc2nc(N(CCCN(C)C)C(=O)c3ccc(C(=O)c4ccccc4)cc3)sc2cc1OC | · | · | · | 98 | -13 | 1 | · | · | ·
O=C(c1cccc(Br)c1)c1nc2ccccc2[nH]c1=O | · | · | · | 97 | · | · | · | · | ·
COc1ccc(CCNc2ccc(S(=O)(=O)N3CCCC3)cc2[N+](=O)[O-])cc1 | -1 | 142* | 107 | 89 | 11 | -1 | 103 | -2 | 101
O=c1[nH]cnc2c1ncn2C1CCC(CO)O1 (stereo not given) | · | · | · | 98 | · | · | · | · | ·
CCOC(=O)c1ccc(-c2ccc(/C=N/NC(=O)CN(c3ccccc3Cl)S(C)(=O)=O)o2)cc1 | 2 | 141* | 110 | 95 | -3 | 3 | 98 | -6 | 102
COc1cc(NC(=O)C2CCN(S(=O)(=O)c3cccnc3)CC2)cc(OC)c1OC | 25* | 115 | 114 | 99 | -1 | -1 | 104 | 10 | 108
CCc1c(C)nc2cc(-c3ccc(OC)c(OC)c3)nn2c1N1CCC(C)CC1 | 3 | 98 | 103 | 108 | -7 | 0 | · | · | ·
Cn1ncc(Br)c1C(=O)O | -2 | 96 | 101 | 100 | 24 | 2 | · | · | ·
CC(C)(C)NC(=O)NC(=O)COC(=O)c1ccc2c(c1)S(=O)(=O)N=C1CCCCCN12 | 3 | 147* | 103 | 100 | 4 | 0 | 102 | 11 | 99
CC(NC(=O)c1ccc(Cl)cc1)c1nnc(SCC(=O)NC2=NCCS2)n1C (stereo not given) | 2 | 97 | 98 | 101 | 5 | 0 | · | · | ·
O=C(Nc1ccc(C2=NCCN2)cc1)c1ccc(C(=O)Nc2ccc(C3=NCCN3)cc2)c([N+](=O)[O-])c1 | 32 | 63*[inhibitor] | 151* | 96 | 8 | -2 | 104 | 6 | 46*
CC(C)Oc1ccc(CN=C(N)N=C(N)N)cc1Cl | 23 | 105 | 116 | 94 | -3 | -1 | · | · | ·
COc1ccc(/C=N/OCC(=O)NC(c2ccccc2)c2ccccc2)c(OC)c1 | -4 | 92 | 90 | 95 | 20 | 0 | · | · | ·
CCCCOc1ccc(CSCCN)cc1Cl | 41 | 128* | 169* | 96 | -18 | 1 | 108 | 3 | 97
Cc1c(NC(=O)C(C)OC(=O)c2ncc(Cl)c(Cl)c2Cl)c(=O)n(-c2ccccc2)n1C (stereo not given) | · | · | · | 105 | -2 | 0 | · | · | ·
Cc1ccc(C(=O)C[n+]2cccc3cc(C)ccc32)cc1 | · | 25*[inhibitor] | · | 433 | -5 | 16 | 102 | -4 | 97
CS(=O)(=O)c1nc(S(=O)(=O)c2ccc(Cl)cc2)c(NCCCn2ccnc2)s1 | -1 | 102 | 103 | 100 | -2 | 0 | · | · | ·
COc1ccc(N2C(=O)/C(=C/c3ccc([N+](=O)[O-])cc3)C=C2c2ccccc2)cc1 | -6 | 76*[inhibitor] | -10* | 363 | -32 | -2 | 88 | -5 | 91
O=C(Cn1nc(-c2ccccc2Cl)ccc1=O)Nc1ccccc1-c1ccccc1 | -5 | 93 | 89 | 88 | -3 | 0 | · | · | ·
CCS(=O)(=O)N1N=C(c2ccc(NS(C)(=O)=O)cc2)CC1c1ccccc1 (stereo not given) | · | 32*[inhibitor] | · | 184 | 1 | -1 | 76 | -9 | 74
Cc1ccc(OCC(=O)NCCNC(=O)c2cnccn2)cc1 | 1 | 103 | 99 | 97 | 1 | 0 | · | · | ·
CN1c2ccccc2-c2nc3ccccc3n2C1c1cccs1 (stereo not given) | 0 | 181* | 105 | 101 | -9 | -4 | 102 | 2 | 104
